In ChEMBL document CHEMBL1961873, “Compounds: GSK PKIS; Assays: Nanosyn kinase panel” (2012) one finds inhibition data, which are given here for one compound.

The target of assay [1] is Protein kinase C gamma type (Homo sapiens) (UniProt P05129). Particulars: at 1 µM.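 Note: each value is an averaged percent inhibition of the enzyme.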
The target in assay [2] is T1, Protein kinase C iota type (Homo sapiens) (UniProt P41743).
T1 sequence (whole entry): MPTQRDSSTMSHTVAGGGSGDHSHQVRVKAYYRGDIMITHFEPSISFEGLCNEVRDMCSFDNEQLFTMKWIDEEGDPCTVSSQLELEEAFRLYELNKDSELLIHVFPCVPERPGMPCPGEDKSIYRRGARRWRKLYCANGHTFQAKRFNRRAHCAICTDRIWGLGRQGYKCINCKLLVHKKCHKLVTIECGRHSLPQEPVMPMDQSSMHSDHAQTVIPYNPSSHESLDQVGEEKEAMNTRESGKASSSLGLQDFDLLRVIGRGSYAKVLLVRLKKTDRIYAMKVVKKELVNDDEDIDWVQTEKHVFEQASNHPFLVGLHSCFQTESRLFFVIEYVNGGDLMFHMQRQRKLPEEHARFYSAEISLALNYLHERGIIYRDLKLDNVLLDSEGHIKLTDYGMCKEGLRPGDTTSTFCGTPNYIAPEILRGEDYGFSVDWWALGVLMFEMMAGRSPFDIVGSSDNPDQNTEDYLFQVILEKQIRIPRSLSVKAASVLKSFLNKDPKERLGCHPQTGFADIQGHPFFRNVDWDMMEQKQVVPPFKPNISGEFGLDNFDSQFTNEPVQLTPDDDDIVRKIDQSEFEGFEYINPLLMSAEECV
Particulars: at 0.1 µM.

Assay [3] has as its target T1, Protein kinase C iota type (Homo sapiens). Conditions: at 1 µM.
Assay [4] concerns the target Protein kinase C theta type (Homo sapiens) (UniProt Q04759). Particulars: at 0.1 µM.
The target is the same in assay [5]. Conditions: at 1 µM.
Assay [6] deals with Protein kinase C beta type (Homo sapiens) (UniProt P05771). Conditions: at 0.1 µM.
Protein kinase C beta type (Homo sapiens), sequence (P05771 2-671 limits assumed): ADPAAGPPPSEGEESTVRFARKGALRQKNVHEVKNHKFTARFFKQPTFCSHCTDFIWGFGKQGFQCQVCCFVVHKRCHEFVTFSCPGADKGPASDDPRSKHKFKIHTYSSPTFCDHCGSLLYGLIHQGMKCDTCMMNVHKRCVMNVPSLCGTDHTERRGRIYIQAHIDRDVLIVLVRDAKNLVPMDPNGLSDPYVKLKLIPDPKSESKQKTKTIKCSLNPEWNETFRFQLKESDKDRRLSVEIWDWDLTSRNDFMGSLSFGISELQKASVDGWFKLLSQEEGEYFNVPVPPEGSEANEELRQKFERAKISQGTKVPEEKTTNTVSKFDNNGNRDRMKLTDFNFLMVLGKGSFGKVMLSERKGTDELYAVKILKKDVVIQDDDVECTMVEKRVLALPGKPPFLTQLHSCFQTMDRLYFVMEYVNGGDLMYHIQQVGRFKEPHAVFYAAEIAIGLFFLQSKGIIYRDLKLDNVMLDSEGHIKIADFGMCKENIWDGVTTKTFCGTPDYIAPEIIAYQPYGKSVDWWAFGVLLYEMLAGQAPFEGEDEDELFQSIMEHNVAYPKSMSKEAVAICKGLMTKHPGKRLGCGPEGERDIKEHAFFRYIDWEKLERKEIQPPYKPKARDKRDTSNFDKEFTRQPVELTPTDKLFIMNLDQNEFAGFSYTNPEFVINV
Assay [7] shares this target. Conditions: at 1 µM.
Assay [8] has as its target T2, Serine/threonine-protein kinase D1 (Homo sapiens) (UniProt Q15139).
T2 sequence (whole entry): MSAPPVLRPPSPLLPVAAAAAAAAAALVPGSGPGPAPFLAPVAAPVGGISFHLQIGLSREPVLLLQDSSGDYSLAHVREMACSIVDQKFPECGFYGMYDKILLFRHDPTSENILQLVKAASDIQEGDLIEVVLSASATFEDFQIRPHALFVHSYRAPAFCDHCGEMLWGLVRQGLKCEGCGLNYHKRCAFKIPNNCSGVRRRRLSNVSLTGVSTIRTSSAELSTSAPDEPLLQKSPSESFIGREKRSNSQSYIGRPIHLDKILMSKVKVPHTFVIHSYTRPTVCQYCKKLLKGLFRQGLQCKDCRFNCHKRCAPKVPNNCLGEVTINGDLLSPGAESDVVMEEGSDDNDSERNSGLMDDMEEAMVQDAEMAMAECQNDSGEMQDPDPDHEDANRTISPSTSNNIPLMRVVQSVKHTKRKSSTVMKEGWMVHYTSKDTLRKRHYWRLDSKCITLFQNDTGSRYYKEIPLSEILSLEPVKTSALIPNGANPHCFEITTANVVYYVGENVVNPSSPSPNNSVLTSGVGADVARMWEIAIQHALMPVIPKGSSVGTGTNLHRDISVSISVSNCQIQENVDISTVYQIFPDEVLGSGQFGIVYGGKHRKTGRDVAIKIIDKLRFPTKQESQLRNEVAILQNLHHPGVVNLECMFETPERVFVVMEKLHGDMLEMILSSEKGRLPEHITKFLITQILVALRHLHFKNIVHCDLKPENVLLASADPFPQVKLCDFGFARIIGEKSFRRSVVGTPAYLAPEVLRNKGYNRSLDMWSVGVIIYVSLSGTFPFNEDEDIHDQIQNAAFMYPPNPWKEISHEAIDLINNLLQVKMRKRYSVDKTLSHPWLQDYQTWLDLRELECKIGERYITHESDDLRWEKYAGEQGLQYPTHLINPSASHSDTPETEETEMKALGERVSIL
Conditions: at 0.1 µM.

For assay [9], the target named is T2, Serine/threonine-protein kinase D1 (Homo sapiens). Particulars: at 1 µM.
Assay [10] addresses T3, Serine/threonine-protein kinase D2 (Homo sapiens) (UniProt Q9BZL6).
T3 sequence (whole entry): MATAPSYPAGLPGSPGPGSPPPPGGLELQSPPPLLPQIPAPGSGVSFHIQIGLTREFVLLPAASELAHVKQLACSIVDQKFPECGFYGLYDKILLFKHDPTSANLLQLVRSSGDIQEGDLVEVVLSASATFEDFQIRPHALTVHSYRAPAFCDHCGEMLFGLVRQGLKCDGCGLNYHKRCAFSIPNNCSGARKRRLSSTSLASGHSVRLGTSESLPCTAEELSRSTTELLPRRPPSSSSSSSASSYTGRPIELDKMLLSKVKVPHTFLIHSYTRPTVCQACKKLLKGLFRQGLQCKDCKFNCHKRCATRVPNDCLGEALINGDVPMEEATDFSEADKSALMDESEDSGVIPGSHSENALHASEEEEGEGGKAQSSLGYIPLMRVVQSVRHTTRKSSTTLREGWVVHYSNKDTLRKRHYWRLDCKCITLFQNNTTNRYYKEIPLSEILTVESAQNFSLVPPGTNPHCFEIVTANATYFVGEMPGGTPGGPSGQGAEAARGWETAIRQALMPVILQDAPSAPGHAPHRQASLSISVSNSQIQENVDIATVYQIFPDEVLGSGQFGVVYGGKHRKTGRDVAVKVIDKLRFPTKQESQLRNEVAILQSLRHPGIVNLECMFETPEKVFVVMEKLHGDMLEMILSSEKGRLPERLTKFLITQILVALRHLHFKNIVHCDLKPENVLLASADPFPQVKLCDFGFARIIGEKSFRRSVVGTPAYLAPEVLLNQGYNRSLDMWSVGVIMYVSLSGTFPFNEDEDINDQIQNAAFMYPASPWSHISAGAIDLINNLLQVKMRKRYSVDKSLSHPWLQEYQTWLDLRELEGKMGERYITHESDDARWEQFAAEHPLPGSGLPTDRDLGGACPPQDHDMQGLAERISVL
Particulars: at 0.1 µM.

Assay [11] concerns the target T3, Serine/threonine-protein kinase D2 (Homo sapiens). Particulars: at 1 µM.
For assay [12], the target named is T4, Serine/threonine-protein kinase D3 (Homo sapiens) (UniProt O94806).
T4 sequence (whole entry): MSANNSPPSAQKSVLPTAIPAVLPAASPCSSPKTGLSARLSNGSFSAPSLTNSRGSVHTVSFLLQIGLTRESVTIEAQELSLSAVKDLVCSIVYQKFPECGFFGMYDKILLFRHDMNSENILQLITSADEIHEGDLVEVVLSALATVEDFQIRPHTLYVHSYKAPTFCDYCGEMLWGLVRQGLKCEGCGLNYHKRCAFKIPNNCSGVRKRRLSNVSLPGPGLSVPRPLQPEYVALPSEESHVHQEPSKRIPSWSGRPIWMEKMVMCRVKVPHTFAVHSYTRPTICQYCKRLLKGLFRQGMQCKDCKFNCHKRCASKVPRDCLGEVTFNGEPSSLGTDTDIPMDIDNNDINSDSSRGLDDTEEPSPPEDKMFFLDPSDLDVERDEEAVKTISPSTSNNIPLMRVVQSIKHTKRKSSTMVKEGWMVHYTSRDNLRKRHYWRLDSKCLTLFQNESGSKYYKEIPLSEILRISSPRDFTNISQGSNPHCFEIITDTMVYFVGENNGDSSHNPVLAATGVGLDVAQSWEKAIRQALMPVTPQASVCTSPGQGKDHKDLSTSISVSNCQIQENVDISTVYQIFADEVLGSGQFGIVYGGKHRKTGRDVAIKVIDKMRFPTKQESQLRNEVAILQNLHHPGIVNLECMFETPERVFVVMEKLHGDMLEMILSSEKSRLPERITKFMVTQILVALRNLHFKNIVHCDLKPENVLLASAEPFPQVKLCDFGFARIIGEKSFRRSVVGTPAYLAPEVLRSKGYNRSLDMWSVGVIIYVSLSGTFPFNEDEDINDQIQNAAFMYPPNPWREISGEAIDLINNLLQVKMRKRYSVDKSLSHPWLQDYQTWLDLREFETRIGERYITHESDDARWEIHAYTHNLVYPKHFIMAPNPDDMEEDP
Conditions: at 0.1 µM.

Assay [13] has as its target T4, Serine/threonine-protein kinase D3 (Homo sapiens). Conditions: at 1 µM.
The target of assay [14] is T5, cGMP-dependent protein kinase 1 (Homo sapiens) (UniProt Q13976).
T5 sequence (whole entry): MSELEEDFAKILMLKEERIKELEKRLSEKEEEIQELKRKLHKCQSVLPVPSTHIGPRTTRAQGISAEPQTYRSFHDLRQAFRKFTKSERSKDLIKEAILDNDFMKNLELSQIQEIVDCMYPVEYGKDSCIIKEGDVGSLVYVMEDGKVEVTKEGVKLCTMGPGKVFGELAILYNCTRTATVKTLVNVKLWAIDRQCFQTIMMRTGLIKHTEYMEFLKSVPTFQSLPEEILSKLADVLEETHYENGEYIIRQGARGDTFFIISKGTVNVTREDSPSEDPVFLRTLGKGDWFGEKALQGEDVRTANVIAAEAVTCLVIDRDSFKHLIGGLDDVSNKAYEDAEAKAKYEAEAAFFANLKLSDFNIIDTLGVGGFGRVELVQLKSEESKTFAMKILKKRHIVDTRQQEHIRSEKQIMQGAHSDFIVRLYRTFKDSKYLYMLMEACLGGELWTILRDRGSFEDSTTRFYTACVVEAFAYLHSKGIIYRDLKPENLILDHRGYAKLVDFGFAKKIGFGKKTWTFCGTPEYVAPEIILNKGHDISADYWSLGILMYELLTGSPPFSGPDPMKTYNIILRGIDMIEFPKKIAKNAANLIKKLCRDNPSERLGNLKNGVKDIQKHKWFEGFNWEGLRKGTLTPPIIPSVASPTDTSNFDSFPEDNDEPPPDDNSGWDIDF
Conditions: at 0.1 µM.

The target in assay [15] is T5, cGMP-dependent protein kinase 1 (Homo sapiens). Conditions: at 1 µM.
The target of assay [16] is T6, cGMP-dependent protein kinase 2 (Homo sapiens) (UniProt Q13237).
T6 sequence (whole entry): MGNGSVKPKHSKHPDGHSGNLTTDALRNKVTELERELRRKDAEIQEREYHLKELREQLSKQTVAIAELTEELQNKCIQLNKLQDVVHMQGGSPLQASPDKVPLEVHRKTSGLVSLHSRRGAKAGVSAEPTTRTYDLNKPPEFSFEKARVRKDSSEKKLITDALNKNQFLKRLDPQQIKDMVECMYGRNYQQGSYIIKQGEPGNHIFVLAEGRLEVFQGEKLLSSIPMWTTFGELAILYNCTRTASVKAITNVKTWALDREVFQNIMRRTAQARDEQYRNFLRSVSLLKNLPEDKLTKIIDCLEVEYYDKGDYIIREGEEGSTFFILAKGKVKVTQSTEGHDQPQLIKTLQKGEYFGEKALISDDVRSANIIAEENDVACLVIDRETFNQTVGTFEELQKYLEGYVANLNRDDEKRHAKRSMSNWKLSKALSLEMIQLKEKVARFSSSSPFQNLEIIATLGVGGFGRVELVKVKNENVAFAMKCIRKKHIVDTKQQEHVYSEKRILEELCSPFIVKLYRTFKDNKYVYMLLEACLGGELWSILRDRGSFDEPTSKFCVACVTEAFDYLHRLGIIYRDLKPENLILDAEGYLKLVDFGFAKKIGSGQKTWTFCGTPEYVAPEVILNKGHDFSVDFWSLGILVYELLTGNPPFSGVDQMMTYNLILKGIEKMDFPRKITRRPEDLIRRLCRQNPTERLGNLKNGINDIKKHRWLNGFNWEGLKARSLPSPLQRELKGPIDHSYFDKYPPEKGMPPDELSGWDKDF
Conditions: at 0.1 µM.

Assay [17] has as its target T6, cGMP-dependent protein kinase 2 (Homo sapiens). Particulars: at 1 µM.
In assay [18] the target is T7, cAMP-dependent protein kinase catalytic subunit PRKX (Homo sapiens) (UniProt P51817).
T7 sequence (whole entry): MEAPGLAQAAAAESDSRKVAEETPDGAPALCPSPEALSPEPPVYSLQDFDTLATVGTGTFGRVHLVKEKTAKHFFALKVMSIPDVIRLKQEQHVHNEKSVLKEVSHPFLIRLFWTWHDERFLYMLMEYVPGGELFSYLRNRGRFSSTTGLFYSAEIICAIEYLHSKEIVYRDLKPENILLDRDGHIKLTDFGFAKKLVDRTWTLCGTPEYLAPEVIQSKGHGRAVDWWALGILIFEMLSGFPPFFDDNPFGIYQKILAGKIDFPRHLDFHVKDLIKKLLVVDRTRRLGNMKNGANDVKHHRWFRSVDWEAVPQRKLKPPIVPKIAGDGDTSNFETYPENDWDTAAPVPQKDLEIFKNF
Particulars: at 0.1 µM.

Assay [19] concerns the target T7, cAMP-dependent protein kinase catalytic subunit PRKX (Homo sapiens). Particulars: at 1 µM.
The target of assay [20] is Rho-associated protein kinase 1 (Homo sapiens) (UniProt Q13464). Particulars: at 0.1 µM.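 Note: values are mean percent inhibition of ROCK1.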
Rho-associated protein kinase 1 (Homo sapiens), sequence (Q13464 2-1354 limits assumed): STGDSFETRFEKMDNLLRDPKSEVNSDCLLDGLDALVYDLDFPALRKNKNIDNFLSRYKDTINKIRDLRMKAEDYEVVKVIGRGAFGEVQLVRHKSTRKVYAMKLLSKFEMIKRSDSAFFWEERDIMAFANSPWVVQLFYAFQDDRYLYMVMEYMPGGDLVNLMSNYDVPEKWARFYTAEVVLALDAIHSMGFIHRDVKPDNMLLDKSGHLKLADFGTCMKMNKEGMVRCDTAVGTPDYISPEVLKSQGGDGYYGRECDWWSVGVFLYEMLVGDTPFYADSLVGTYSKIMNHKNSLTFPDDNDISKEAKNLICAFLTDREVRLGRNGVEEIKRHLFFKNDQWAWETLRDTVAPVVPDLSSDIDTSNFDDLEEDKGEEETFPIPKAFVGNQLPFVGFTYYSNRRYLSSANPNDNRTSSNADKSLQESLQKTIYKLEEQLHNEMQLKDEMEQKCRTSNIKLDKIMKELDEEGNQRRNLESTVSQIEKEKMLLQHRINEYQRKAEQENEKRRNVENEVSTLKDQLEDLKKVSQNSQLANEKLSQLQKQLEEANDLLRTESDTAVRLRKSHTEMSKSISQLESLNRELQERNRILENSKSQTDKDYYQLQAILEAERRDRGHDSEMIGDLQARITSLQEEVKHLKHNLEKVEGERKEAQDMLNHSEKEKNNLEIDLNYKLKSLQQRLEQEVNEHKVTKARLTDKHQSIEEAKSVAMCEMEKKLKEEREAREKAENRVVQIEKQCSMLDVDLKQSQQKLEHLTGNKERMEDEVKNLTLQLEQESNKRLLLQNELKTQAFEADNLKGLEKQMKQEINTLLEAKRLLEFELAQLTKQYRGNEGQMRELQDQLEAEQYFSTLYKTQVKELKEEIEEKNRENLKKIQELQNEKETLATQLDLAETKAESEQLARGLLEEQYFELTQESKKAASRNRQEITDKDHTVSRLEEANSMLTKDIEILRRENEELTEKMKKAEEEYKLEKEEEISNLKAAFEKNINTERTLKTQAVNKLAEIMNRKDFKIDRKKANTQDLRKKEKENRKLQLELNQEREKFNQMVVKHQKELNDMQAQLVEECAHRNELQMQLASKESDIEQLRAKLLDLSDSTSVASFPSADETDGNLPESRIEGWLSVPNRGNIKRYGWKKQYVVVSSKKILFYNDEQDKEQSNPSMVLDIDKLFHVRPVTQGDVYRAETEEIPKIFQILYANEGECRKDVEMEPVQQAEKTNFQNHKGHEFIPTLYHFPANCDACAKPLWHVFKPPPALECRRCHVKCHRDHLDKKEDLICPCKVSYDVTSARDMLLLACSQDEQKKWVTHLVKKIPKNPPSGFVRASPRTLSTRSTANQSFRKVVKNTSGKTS

Protein kinase C theta type (Homo sapiens), sequence (Q04759 whole entry, looked up): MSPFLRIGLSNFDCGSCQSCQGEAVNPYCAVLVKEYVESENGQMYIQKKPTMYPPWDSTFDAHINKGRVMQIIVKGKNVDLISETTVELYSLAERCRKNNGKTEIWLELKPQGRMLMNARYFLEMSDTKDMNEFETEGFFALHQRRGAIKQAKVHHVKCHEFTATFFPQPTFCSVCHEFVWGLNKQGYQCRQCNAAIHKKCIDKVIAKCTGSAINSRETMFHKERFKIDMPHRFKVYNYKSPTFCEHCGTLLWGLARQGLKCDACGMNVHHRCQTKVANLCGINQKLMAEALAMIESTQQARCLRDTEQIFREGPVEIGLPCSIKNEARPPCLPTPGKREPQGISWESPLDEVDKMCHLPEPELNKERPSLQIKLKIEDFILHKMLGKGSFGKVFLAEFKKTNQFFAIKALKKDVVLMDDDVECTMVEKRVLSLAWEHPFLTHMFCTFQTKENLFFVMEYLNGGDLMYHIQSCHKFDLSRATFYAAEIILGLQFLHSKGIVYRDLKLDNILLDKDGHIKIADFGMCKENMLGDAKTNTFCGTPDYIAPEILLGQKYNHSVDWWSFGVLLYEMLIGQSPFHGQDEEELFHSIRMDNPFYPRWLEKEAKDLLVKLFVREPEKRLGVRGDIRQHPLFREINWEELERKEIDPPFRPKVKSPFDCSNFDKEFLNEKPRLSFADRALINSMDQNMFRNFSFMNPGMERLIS

What is called inhibition is the relative decrease from the control value, in per cent. Take `c1cc(-c2cnn3nc(N4CCOCC4)ccc23)nc(NC2CC2)n1`: the inhibition was 1.85% in [1]; 1.79% in [2]; 3.89% in [3]; 1.39% in assay [4]; 1.61% in assay [5]; 0.87% in [6]. For the same compound, the inhibition in assay [7] was 1.89%; in assay [8], 3.97%; in [9], 39.6%; in [10], 6.38%; in assay [11] it was 52.4%; in [12] it was 5.91%. The inhibition came to 49.9% in assay [13]; 2.98% in [14]; 6.68% in assay [15]; 2.25% in [16]; 11.9% in assay [17]; 1.09% in assay [18]. The inhibition is -0.73% in assay [19] and 1.67% in assay [20].
